# Measurements taken from ChEMBL document CHEMBL4888484, “Replenishing the malaria drug discovery pipeline: Screening and hit evaluation of the MMV Hit Generation Library 1 (HGL1) against asexual blood stage Plasmodium falciparum ,using a nano luciferase reporter read-out” (2022).
# Hit rate of the full screen: of about 150,000 compounds, about 540 (0.36%) showed an effect of 50% or more. This excerpt belongs to a sample that is enriched for strong results.
# Test system: Plasmodium falciparum
# Assay: Primary screen in NF54 nanoGlo assay, in single point, at 2uM, 72h; a lower Z score goes with more inhibition
# Format: functional, Erythrocyte
# Conditions: timepoint 72 hour
SMILES,% Inhibition [%],Z score
Cc1ccc(S(=O)(=O)N2CCC([C@H](NC(=O)c3ccccc3)C(=O)N3CCCC3)CC2)cc1,-14,1.34
Cc1cccc(OCC(O)CNC2C3CCCOC3C2(C)C)c1 (configuration not stated),-10,0.93
COc1nc(NCC[C@H]2CCCCN2C)ncc1F,3,-0.58
CC(C)(C)[C@H]1CCc2c(sc(NC(=O)c3cc(-c4ccccc4)nc4ccccc34)c2C#N)C1,13,-1.58
OC1CCC(NC(=NC2CC2)NCc2ccccc2F)CC1 (configuration not stated),-9,1.4
OC[C@H]1CCN(c2ccnc3cc(Cl)ccc23)C[C@@H]1O,-1,0.17
CC(C)(C)OC(=O)N1CCC[C@@H]1CNC1CC1,-7,0.86
COc1ccc(CCn2c(N)c(-c3nc4ccccc4s3)c3nc(C#N)c(C#N)nc32)cc1OC,-5,0.86
N#C[C@@]1(c2ccccc2OCc2ccccc2)CCC(=O)N1Cc1ccccc1,-10,1.37
COCCN1CC[C@H](CN(C)S(=O)(=O)Cc2ccc(Cl)cc2)C1,-6,1.12
O=C(O)CN1CCC[C@H](c2nc(-c3ccccc3)c[nH]2)C1,-8,0.94
O=C(NC[C@H]1OC[C@@H](NCc2cccnc2)[C@@H]1O)c1ccc(F)cc1,-7,0.99
Cc1ncsc1Cn1ccn2nc(C(F)(F)F)cc2c1=O,15,-1.93
CC1(CO)CCCC1NCC(C)(O)C(F)(F)F (configuration not stated),33,-3.73
Cc1cc(C(=O)N[C@H]2CCOC[C@@H]2OCc2ccccc2)c(C)n1C,8,-1.34
COC[C@H]1CCCN1C[C@@H]1OC[C@H](NC(=O)c2ccc(C#N)cc2)[C@H]1O,9,-1.07
Cc1nc(N2C(=O)N(C)C3(CCCC3)C2=O)oc1C,3,-0.31
CCOc1ccc2nc(CN(Cc3cnn(C)c3)C3CC3)ccc2c1,-7,1.15
CC(C)(C[C@H]1CCCN(C(=O)C2(C)CCCC2)C1)C(N)=O,-4,0.57
CCCN1C(=O)c2ccccc2N2C(=O)CC[C@@]12C(=O)Nc1ccc(OC)cc1,88,-16.69
CC(=O)Nc1ccc2nc(N3CCC(C(=O)NC4CC4)CC3)cc(C)c2c1,8,-1.23

SMILES,% Inhibition [%],Z score
O=C(Nc1cnc2ccccc2c1)c1ccccc1C(=O)c1ccc(F)cc1,93,-10.24
CCN1CCN([C@H]2CCN(c3ccnc4c(F)cc(Cl)cc34)C2)CC1,11,-1.82
CC(CNC(=O)C(=O)NC(C)CCc1ccccc1)Cc1ccccc1 (configuration not stated),-11,1.26
NC(=O)C1CCN(CCC(=O)N2CCc3cc4ccc3[C@@H]2c2cccc(c2)OCCCNC(=O)c2cc(ccc2O)O4)CC1,92,-17.59
Cc1nn(-c2ccccn2)c(O)c1C(c1ccccc1)c1c(C)nn(-c2ccccn2)c1O,96,-9.38
COc1ccc(CCc2nc(NC(=O)[C@H]3CC(=O)N(C)C3)n[nH]2)cc1OC,15,-2.27
Cc1cc(C(=O)Nc2cccc(C(F)(F)F)c2)cc2c1N(C)S(=O)(=O)c1ccccc1-2,-3,0.47
Cc1ccc(-c2nccn3cc(C(=O)N4CCCCC4)nc23)cc1,-2,0.32
COc1ccc(-c2cc3n(n2)C[C@@](C)(C(=O)NCc2ccccc2OC)N(c2ccc(C)cc2)C3=O)cc1,-4,0.55
CCOc1cccc2c1OC[C@@H](C(=O)N1CCCS1(=O)=O)C2,-7,1.2
Cc1ccc(-c2cc(C(=O)NC3CC3)nn2C)cc1,-10,1.31
Cc1ccc(CC(=O)Nc2cc(C(F)(F)F)n(C)n2)cn1,-6,0.61
N#CCc1ncc(CCN2C(=O)c3ccccc3C2=O)s1,51,-6.59
CC1(C)CO[C@@H](CC(=O)N2CCOC3(CCS(=O)(=O)CC3)C2)C1,0,0.06
O=S1(=O)CCC(CNC2CCc3ccc(F)cc32)C1 (configuration not stated),-8,1.29
O=C(NCCN1C(=O)COC1=O)c1cccs1,12,-2.12
Oc1ccccc1-c1cc(-c2ccccc2)c2c(ccc3ccccc32)n1,-5,0.64
COc1ccc(CN2C[C@H]3CC[C@@H](C2)N(CC=C(C)C)C3)cc1CN(C)C,-17,1.87
COc1cccc(-c2nc(C)c(C(=O)Nc3nc(C(C)C)n[nH]3)s2)c1,68,-7.28
CCCN1CCN(CCCNC(=O)c2cc3cc(S(=O)(=O)N(C)C)ccc3n2CC)CC1,-15,2.13
